This is an account of results in ChEMBL document CHEMBL1961873, “Compounds: GSK PKIS; Assays: Nanosyn kinase panel” (2012).

The target in test [1] is Protein kinase C gamma type (Homo sapiens) (UniProt P05129). The following applies: at 1 µM.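 Further: each value is an averaged percent inhibition of the enzyme.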
The target in test [2] is T1, Protein kinase C iota type (Homo sapiens) (UniProt P41743).
T1 sequence (whole entry): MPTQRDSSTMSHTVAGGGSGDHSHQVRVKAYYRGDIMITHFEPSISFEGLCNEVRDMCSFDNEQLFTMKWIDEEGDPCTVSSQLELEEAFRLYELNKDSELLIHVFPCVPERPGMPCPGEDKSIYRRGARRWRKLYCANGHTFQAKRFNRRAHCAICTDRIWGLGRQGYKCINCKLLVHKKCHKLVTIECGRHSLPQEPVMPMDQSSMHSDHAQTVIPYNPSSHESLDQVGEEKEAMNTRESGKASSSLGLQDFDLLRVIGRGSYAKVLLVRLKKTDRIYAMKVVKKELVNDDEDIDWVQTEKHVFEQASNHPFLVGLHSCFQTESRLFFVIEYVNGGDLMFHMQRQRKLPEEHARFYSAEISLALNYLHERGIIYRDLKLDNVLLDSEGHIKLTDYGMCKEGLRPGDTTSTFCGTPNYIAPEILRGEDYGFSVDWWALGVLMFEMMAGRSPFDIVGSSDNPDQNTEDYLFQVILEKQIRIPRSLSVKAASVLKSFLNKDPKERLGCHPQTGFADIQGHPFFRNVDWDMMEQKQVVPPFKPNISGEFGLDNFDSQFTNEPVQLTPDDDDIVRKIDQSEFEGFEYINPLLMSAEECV
The conditions noted are these: at 0.1 µM.

Test [3] has as its target T1, Protein kinase C iota type (Homo sapiens). The following applies: at 1 µM.
Test [4] concerns the target Protein kinase C theta type (Homo sapiens) (UniProt Q04759). The following applies: at 0.1 µM.
For test [5] the target is unchanged. The following applies: at 1 µM.
For test [6], the target named is Protein kinase C beta type (Homo sapiens) (UniProt P05771). The following applies: at 0.1 µM.
Test [7] shares this target. The following applies: at 1 µM.
For test [8], the target named is T2, Serine/threonine-protein kinase D1 (Homo sapiens) (UniProt Q15139).
T2 sequence (whole entry): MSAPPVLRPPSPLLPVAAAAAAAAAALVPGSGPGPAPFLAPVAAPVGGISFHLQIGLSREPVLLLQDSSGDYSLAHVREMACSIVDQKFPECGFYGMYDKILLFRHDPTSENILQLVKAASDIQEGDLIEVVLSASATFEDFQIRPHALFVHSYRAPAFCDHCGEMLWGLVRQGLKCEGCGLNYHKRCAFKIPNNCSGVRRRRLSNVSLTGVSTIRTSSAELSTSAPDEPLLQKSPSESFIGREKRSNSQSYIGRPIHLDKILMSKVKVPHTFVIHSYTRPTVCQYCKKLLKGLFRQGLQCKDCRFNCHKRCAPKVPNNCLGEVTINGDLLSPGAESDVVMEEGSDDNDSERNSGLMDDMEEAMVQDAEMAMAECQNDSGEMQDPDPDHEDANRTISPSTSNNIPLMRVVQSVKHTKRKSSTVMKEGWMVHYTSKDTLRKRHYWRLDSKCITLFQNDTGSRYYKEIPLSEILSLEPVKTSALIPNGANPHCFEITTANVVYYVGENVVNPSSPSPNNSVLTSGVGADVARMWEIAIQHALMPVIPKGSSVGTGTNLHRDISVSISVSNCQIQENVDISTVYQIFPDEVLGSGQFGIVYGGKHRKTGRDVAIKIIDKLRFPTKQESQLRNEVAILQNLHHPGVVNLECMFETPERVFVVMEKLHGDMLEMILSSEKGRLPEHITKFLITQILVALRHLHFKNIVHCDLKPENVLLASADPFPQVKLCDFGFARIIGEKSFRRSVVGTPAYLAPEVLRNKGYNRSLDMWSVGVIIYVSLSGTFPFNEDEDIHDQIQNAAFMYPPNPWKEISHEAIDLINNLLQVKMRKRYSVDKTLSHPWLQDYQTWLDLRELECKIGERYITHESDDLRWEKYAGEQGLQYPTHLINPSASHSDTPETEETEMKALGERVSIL
The conditions noted are these: at 0.1 µM.

The target in test [9] is T2, Serine/threonine-protein kinase D1 (Homo sapiens). The conditions noted are these: at 1 µM.
Test [10] deals with T3, Serine/threonine-protein kinase D2 (Homo sapiens) (UniProt Q9BZL6).
T3 sequence (whole entry): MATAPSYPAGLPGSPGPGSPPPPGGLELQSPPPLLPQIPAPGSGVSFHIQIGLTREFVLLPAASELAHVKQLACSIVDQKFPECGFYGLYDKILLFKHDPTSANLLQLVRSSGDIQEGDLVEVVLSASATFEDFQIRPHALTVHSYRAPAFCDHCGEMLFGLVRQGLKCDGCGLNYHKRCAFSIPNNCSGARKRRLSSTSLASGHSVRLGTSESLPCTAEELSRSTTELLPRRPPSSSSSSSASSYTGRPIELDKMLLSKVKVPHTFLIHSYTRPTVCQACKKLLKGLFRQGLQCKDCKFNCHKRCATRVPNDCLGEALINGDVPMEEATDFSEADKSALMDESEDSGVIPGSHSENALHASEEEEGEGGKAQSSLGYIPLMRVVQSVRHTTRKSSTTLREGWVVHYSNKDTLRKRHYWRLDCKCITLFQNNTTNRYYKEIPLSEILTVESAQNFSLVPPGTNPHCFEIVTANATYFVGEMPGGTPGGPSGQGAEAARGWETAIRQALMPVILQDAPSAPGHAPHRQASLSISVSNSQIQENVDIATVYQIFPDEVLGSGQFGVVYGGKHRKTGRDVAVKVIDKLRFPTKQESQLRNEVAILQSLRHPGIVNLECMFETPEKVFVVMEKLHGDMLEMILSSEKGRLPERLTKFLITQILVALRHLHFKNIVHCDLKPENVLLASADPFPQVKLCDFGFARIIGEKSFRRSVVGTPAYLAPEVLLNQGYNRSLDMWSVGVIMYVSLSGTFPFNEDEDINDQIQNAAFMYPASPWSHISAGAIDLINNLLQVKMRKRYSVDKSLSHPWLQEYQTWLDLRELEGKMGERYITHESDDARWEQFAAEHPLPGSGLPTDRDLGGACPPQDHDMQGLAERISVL
The following applies: at 0.1 µM.

Test [11] has as its target T3, Serine/threonine-protein kinase D2 (Homo sapiens). The following applies: at 1 µM.
Test [12] deals with T4, Serine/threonine-protein kinase D3 (Homo sapiens) (UniProt O94806).
T4 sequence (whole entry): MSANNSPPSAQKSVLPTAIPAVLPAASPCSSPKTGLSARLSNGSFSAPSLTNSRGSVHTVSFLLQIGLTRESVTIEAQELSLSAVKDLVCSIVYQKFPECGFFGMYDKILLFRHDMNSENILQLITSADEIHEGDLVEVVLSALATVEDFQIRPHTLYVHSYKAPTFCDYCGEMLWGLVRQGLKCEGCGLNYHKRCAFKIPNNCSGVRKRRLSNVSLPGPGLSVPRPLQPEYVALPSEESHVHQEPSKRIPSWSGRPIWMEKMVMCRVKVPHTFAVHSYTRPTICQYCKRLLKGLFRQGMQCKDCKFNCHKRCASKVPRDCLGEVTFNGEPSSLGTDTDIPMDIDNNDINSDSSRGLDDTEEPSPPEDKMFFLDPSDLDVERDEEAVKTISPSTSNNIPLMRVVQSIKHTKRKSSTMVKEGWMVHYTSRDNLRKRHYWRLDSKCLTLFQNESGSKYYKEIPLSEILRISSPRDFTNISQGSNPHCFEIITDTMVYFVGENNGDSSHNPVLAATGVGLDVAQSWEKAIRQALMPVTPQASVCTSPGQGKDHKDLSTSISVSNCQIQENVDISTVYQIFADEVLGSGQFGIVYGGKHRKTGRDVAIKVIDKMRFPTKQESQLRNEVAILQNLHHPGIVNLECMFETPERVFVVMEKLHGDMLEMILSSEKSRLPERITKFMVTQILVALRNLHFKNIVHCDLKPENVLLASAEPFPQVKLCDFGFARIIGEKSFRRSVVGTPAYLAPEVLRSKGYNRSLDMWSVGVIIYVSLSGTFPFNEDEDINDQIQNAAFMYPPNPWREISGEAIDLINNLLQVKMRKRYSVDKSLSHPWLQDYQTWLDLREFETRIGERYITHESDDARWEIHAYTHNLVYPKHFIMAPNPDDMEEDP
The following applies: at 0.1 µM.

The target in test [13] is T4, Serine/threonine-protein kinase D3 (Homo sapiens). The following applies: at 1 µM.
For test [14], the target named is T5, cGMP-dependent protein kinase 1 (Homo sapiens) (UniProt Q13976).
T5 sequence (whole entry): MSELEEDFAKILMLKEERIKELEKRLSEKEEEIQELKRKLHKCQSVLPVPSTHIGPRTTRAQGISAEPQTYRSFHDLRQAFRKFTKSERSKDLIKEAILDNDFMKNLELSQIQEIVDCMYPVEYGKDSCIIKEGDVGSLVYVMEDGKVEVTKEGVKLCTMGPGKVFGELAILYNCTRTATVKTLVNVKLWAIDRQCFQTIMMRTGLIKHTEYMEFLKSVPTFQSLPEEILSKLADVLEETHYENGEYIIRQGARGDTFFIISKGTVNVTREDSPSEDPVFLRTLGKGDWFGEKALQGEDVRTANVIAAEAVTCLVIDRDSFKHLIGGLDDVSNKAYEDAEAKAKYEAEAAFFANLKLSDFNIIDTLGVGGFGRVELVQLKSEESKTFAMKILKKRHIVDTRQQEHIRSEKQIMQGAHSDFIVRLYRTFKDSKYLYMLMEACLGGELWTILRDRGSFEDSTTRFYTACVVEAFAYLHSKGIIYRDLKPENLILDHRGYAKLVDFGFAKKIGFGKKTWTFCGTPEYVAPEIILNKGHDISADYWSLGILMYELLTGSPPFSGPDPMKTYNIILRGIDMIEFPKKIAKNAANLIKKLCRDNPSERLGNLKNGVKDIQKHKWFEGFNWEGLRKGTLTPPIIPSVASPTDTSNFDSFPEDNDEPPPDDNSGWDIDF
The conditions noted are these: at 0.1 µM.

The target of test [15] is T5, cGMP-dependent protein kinase 1 (Homo sapiens). The following applies: at 1 µM.
Test [16] addresses T6, cGMP-dependent protein kinase 2 (Homo sapiens) (UniProt Q13237).
T6 sequence (whole entry): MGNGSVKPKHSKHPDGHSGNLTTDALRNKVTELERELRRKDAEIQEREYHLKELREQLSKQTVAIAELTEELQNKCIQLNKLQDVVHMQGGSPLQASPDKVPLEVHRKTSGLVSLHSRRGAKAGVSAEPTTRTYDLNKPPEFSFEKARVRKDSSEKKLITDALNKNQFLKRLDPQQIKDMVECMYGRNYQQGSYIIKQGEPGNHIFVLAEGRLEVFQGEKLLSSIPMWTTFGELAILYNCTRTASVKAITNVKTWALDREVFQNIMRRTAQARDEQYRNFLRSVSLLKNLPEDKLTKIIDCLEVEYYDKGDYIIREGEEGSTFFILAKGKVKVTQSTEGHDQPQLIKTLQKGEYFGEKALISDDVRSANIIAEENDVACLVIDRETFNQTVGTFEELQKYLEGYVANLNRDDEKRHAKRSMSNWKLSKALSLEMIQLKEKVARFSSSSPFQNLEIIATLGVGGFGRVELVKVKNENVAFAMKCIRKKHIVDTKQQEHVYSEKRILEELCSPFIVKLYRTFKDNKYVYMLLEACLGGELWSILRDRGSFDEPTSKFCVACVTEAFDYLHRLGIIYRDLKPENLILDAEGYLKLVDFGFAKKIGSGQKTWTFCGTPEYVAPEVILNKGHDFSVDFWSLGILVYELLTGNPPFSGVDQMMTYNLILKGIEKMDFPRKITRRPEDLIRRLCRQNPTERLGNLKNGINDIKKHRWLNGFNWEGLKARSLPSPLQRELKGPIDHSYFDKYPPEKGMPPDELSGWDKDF
The following applies: at 0.1 µM.

Test [17] deals with T6, cGMP-dependent protein kinase 2 (Homo sapiens). The conditions noted are these: at 1 µM.
In test [18] the target is T7, cAMP-dependent protein kinase catalytic subunit PRKX (Homo sapiens) (UniProt P51817).
T7 sequence (whole entry): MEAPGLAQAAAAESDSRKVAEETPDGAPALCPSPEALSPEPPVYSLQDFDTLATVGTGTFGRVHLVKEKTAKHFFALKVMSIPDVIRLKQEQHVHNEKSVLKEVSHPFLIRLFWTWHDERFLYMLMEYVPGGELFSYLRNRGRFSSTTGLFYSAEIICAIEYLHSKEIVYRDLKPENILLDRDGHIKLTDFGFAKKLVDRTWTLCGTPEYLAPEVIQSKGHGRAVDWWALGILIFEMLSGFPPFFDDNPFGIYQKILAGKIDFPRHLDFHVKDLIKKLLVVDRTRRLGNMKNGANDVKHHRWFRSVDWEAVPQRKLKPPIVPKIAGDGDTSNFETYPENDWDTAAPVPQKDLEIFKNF
The conditions noted are these: at 0.1 µM.

Test [19] concerns the target T7, cAMP-dependent protein kinase catalytic subunit PRKX (Homo sapiens). The following applies: at 1 µM.
Test [20] concerns the target Rho-associated protein kinase 1 (Homo sapiens) (UniProt Q13464). The following applies: at 0.1 µM.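 Further: values are mean percent inhibition of ROCK1.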

Each structure is given as a SMILES string.

Sequence of Protein kinase C theta type (Homo sapiens) (Q04759 whole entry, looked up): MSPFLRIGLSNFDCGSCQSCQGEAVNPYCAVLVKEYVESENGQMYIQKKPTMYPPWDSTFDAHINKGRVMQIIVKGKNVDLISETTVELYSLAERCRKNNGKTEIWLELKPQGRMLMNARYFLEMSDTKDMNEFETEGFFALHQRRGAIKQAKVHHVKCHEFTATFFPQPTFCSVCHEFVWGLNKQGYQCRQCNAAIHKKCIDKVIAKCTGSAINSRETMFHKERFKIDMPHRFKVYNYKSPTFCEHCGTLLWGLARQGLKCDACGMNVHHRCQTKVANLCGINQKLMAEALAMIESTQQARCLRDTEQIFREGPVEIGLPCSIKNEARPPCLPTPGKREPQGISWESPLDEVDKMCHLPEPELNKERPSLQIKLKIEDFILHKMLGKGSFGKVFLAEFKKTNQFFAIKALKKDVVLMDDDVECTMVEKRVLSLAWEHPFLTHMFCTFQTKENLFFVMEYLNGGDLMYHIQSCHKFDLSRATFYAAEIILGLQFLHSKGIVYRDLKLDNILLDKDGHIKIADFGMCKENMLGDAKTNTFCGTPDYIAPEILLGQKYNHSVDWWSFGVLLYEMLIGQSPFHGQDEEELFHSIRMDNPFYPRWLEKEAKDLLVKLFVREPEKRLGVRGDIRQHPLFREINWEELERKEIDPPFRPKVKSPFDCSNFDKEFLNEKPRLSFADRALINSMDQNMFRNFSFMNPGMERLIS
Sequence of Protein kinase C beta type (Homo sapiens) (P05771 2-671 limits assumed): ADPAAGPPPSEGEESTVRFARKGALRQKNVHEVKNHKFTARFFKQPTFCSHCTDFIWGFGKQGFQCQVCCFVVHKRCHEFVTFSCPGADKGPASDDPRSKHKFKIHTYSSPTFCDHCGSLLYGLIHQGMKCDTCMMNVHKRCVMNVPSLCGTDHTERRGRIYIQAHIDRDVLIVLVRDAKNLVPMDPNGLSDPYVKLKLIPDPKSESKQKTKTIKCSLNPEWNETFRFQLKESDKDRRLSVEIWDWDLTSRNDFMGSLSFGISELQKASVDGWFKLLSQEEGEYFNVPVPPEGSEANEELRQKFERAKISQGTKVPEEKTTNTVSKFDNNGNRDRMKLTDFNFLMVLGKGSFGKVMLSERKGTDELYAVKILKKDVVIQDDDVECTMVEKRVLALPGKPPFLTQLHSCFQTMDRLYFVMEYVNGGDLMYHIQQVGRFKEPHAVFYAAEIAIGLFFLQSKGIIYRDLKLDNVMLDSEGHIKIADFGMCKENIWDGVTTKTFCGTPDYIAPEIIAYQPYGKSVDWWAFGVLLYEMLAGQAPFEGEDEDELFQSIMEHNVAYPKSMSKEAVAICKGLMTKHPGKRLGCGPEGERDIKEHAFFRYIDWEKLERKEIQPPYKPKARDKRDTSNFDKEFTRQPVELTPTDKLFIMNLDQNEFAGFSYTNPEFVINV
Sequence of Rho-associated protein kinase 1 (Homo sapiens) (Q13464 2-1354 limits assumed): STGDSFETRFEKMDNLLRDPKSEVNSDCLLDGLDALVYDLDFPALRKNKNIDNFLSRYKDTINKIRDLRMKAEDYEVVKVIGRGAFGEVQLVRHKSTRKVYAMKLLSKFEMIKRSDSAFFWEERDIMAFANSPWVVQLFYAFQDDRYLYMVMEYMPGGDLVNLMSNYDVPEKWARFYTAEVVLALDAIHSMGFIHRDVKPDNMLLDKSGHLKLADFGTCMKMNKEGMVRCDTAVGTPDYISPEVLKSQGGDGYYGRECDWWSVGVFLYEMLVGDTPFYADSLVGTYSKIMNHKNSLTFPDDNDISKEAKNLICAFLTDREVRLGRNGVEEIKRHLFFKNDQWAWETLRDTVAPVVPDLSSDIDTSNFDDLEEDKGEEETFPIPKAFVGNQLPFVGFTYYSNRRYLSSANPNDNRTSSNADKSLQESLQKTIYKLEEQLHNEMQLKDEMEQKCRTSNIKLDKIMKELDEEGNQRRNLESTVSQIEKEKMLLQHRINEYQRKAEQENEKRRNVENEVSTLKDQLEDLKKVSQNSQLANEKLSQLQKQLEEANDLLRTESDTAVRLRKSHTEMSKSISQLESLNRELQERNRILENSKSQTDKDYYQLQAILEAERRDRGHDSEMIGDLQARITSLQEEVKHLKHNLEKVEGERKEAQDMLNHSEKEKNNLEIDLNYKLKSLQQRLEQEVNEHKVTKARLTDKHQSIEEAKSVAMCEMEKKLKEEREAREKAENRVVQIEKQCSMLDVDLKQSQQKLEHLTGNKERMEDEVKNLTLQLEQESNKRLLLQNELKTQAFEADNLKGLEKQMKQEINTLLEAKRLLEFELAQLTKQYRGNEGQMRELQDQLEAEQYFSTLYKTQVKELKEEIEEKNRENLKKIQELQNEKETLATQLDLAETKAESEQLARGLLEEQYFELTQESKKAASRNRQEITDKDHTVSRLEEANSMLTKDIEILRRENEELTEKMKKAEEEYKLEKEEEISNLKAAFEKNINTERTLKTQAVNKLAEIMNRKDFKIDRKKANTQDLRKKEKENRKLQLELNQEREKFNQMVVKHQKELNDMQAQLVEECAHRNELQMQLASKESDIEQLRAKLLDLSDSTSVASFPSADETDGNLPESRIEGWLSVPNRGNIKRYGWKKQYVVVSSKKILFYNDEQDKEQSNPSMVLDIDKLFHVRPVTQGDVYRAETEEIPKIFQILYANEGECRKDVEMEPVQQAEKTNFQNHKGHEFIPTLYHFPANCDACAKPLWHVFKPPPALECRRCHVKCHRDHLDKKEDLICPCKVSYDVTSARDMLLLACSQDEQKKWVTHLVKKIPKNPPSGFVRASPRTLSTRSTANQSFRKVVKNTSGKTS

Broadly, the inhibition is the drop in the measured response relative to a control, in per cent. As to `FC(F)(F)CNc1nccc(-c2cnn3ncccc23)n1`, the inhibition is -1.39% in test [1]; 1.84% in test [2]; 1.19% in test [3]; 1.1% in test [4]; 1.36% in [5]; 0.94% in test [6]. In addition, the inhibition in test [7] came to 1.72%; in test [8] it was 3.65%; in [9], 5.03%; in [10], 3.32%; in test [11] it was 2.13%; in test [12], 2.29%. The inhibition in [13] came to 3.81%; in test [14], 1.02%; in test [15], 1.12%; in [16], 2.48%; in test [17], 2.8%; in test [18] it was 1.1%. For the same compound, the inhibition is 0.78% in test [19] and -0.46% in [20].

Turning to `CC1(C)CC(n2cnc(-c3ccc(F)cc3)c2-c2ccnc(N)n2)CC(C)(C)N1`, the inhibition stood at 1.2% in test [1]; 0.48% in test [2]; 0.2% in [3]; 0.49% in test [4]; 1.27% in test [5]; 1.08% in [6]. The inhibition in test [7] is 4.59%; in test [8], 0.74%; in test [9], 3.49%; in [10] it was 1.47%; in test [11], 3.58%; in [12], 1.4%. In addition, the inhibition in [13] is 3.8%; in test [14], 0.62%; in test [15], 2.53%; in test [16] it was 1.24%; in test [17], 2.55%; in test [18] it was 0.98%. In addition, the figures for the inhibition in [19] and in test [20] were 2.76% and 1.34%, respectively.
